Assay results reported in PubChem BioAssay AID488866 (Broad Institute, 2010).
Potency and affinity values are given separately. Calls of active or inactive are those of the source.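 Rule for the calls: active = compounds that lower nitrite signal with fitted half-max concentration up to ten times top dose; inconclusive = flat curves showing 30 to 70% inhibition, or poor fits; inactive = the rest.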

Experiment: suppression of NO production in INS-1E cells – cell-based, Griess absorbance, dry powder, dose response (AID 488866)
Settings: INS-1E cytokine-induced nitrite, 48 h; series mostly up to 19.5 µM; activity change, negative = inhibition: at the top concentration

Activity change, negative = inhibition, inactive:
COc1ccc(S(=O)(=O)N(C)C[C@@H]2Oc3c(NC(=O)Nc4cccc5ccccc45)cccc3C(=O)N([C@@H](C)CO)C[C@H]2C)cc1 -14.6%, C[C@@H]1CN([C@@H](C)CO)C(=O)c2cccc(NC(=O)Nc3cccc4ccccc34)c2O[C@H]1CN(C)S(=O)(=O)Cc1ccc(F)cc1 -0.544%, Cc1ccc(S(=O)(=O)N(C)C[C@@H]2Oc3c(NC(=O)Nc4ccc(F)cc4)cccc3C(=O)N([C@H](C)CO)C[C@H]2C)cc1 -12.1%, C[C@@H]1CN([C@@H](C)CO)C(=O)c2cccc(NC(=O)Nc3ccc(F)cc3)c2O[C@H]1CN(C)S(=O)(=O)c1ccc(F)cc1 -5.25%, COc1ccc(S(=O)(=O)N(C)C[C@@H]2Oc3c(NC(=O)Nc4cc(F)ccc4F)cccc3C(=O)N([C@@H](C)CO)C[C@H]2C)cc1 -1.63%, COc1ccc(S(=O)(=O)N(C)C[C@@H]2Oc3c(NC(=O)Nc4cccc5c4CCCC5)cccc3C(=O)N([C@@H](C)CO)C[C@H]2C)cc1 -3.44%, C[C@@H]1CN([C@@H](C)CO)C(=O)c2cccc(NC(=O)Nc3cccc4ccccc34)c2O[C@H]1CN(C)S(=O)(=O)c1ccccc1F -12.8%, COc1cccc(S(=O)(=O)N(C)C[C@@H]2Oc3c(NC(=O)Nc4cccc5ccccc45)cccc3C(=O)N([C@@H](C)CO)C[C@H]2C)c1 -17.2%, COc1ccc(S(=O)(=O)N(C)C[C@@H]2Oc3c(NC(=O)Nc4cccc(-c5ncccn5)c4)cccc3C(=O)N([C@@H](C)CO)C[C@H]2C)cc1 -10.3%, C[C@@H]1CN([C@@H](C)CO)C(=O)c2cccc(NC(=O)Nc3ccc(F)cc3)c2O[C@H]1CN(C)S(=O)(=O)c1ccc(Cl)cc1 -8.14%, COc1ccc(S(=O)(=O)N(C)C[C@@H]2Oc3c(NC(=O)Nc4cccc5ccccc45)cccc3C(=O)N([C@@H](C)CO)C[C@H]2C)cc1F -2.71%, Cc1ccc(S(=O)(=O)N(C)C[C@@H]2Oc3c(NC(=O)Nc4cccc5ccccc45)cccc3C(=O)N([C@@H](C)CO)C[C@H]2C)cc1 -15.7% [at 21 µM], COc1ccc(S(=O)(=O)N(C)C[C@@H]2Oc3c(NC(=O)Nc4cc(F)cc5c4OCOC5)cccc3C(=O)N([C@@H](C)CO)C[C@H]2C)cc1 -7.41%, COc1ccc(S(=O)(=O)N(C)C[C@@H]2Oc3c(NC(=O)c4cccc5ccccc45)cccc3C(=O)N([C@@H](C)CO)C[C@H]2C)cc1 0.538%, C[C@@H]1CN([C@@H](C)CO)C(=O)c2cccc(NC(=O)Nc3cccc4ccccc34)c2O[C@H]1CN(C)S(=O)(=O)c1ccc(F)cc1 -9.22%, COc1ccc(S(=O)(=O)N(C)C[C@@H]2Oc3c(NC(=O)Nc4ccc5c(c4)OCCO5)cccc3C(=O)N([C@@H](C)CO)C[C@H]2C)cc1 -9.23%, C[C@@H]1CN([C@@H](C)CO)C(=O)c2cccc(NC(=O)Nc3cccc4ccccc34)c2O[C@H]1CN(C)S(=O)(=O)c1ccc2c(c1)CCC(=O)N2 7.42%, Cc1ccc(S(=O)(=O)N(C)C[C@@H]2Oc3c(NC(=O)Nc4ccc(F)cc4)cccc3C(=O)N([C@@H](C)CO)C[C@H]2C)cc1 -8.14%, COc1ccc(S(=O)(=O)N(C)C[C@@H]2Oc3c(NC(=O)Nc4cccc5c4CC(C)(C)O5)cccc3C(=O)N([C@@H](C)CO)C[C@H]2C)cc1 -14.3%, C[C@@H]1CN([C@@H](C)CO)C(=O)c2cccc(NC(=O)Nc3cccc4ccccc34)c2O[C@H]1CN(C)S(=O)(=O)c1ccc2c(c1)OCCO2 -16.8%, C[C@@H]1CN([C@@H](C)CO)C(=O)c2cccc(NC(=O)Nc3cccc4ccccc34)c2O[C@H]1CN(C)S(=O)(=O)c1ccc(Oc2ccccc2)cc1 -16.5%, COc1ccc(S(=O)(=O)N(C)C[C@@H]2Oc3c(NC(=O)Nc4ccc5occc5c4)cccc3C(=O)N([C@@H](C)CO)C[C@H]2C)cc1 -5.61%, COc1ccc(S(=O)(=O)N(C)C[C@@H]2Oc3c(NC(=O)Nc4cccc5c4ccn5C)cccc3C(=O)N([C@@H](C)CO)C[C@H]2C)cc1 -9.95%, COc1ccc(S(=O)(=O)N(C)C[C@@H]2Oc3c(NC(=O)Nc4cccc5c4NSN5)cccc3C(=O)N([C@@H](C)CO)C[C@H]2C)cc1 -14.6%, COc1ccc(S(=O)(=O)N(C)C[C@@H]2Oc3ccc(NC(=O)Nc4cccc5ccccc45)cc3C(=O)N([C@@H](C)CO)C[C@H]2C)cc1 5.61% [at 21 µM], COc1ccccc1S(=O)(=O)N(C)C[C@@H]1Oc2c(NC(=O)Nc3cccc4ccccc34)cccc2C(=O)N([C@@H](C)CO)C[C@H]1C -10.3%
